Bioassay records from PubChem BioAssay.
CendR NRP1 mod: NRP-1/CendR interaction modulation. O14786. FAM-RPARPAR peptide binding to NRP-1, fluorescence polarization. inhibition, % at 25 µM. actives 0.85% (n = 360,000);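 active = inhibition or corrected inhibition above about 18%, plus a signal ratio from 0.5 to 1.5, limit read from the data, passing the limit was not always enough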
A3A deaminase: human APOBEC3A DNA deaminase inhibition. recombinant A3A, FAM/TAMRA ssDNA deamination fluorescence. inhibition, % at 20 µM. actives 0.41% (n = 330,000). AID 493011;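 active = at least 40% inhibition at 20 µM here, with at most 30% in a related deaminase screen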;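 also: plate controls were A3A with DMSO for no effect and wells lacking A3A enzyme for full effect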
ADAM17 inh: ADAM17 inhibition, QFRET primary screen. P78536. recombinant ADAM17, EDANS/DABCYL FRET peptide cleavage. inhibition, % at 6.95 µM. actives 0.83% (n = 370,000). AID 720648;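 active = inhibition above the mean of compounds lying between control limits plus 3 SD, set per campaign, cut at about 8.5% in these data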;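 also: 0% = DMSO-only wells as the low control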
APOBEC3G inh: inhibitors of human APOBEC3G DNA deaminase; Q9HC16; recombinant A3G, ssDNA deamination FAM/TAMRA fluorescence; inhibition, % at 20 µM; actives 0.28% (n = 330,000); AID 493012;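 active = inhibition of at least 40% at 20 µM, with no more than 30% in the related APOBEC3A deaminase screen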;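 also: plate controls were DMSO wells with A3G for no effect and wells lacking A3G enzyme for full effect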
ADAM10 inh: inhibitors of human ADAM10 | O14672 | inhibition, % at 7 µM | recombinant ADAM10, EDANS/DABCYL FRET peptide cleavage, 3 h | actives 0.62% (n = 370,000);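 active = inhibition above a per-campaign cutoff equal to the mean of compounds falling between control-based bounds plus 3 SD, cut at about 20% in these data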;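 also: 0% = DMSO wells while the 100% control is not disclosed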
ADAM10 counter: counter-screen for ADAM17 exosite inhibitors: inhibitors of human ADAM10. actives 47% (n = 2,900). recombinant ADAM10, EDANS/DABCYL FRET peptide cleavage, 3 h. shares compounds with ADAM17 inh. inhibition, % at 6.95 µM;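 active = mean inhibition over the triplicate runs exceeds the activity threshold set in the earlier primary screen, cut at about 20% in these data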;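 also: 0% = DMSO wells and 100% = marimastat wells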
ADAM17 confirm: human ADAM17 inhibition, confirmation; shares compounds with ADAM17 inh; recombinant ADAM17, EDANS/DABCYL QFRET peptide cleavage; inhibition, % at 6.95 µM; actives 65% (n = 2,900); AID 743257;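 active = mean inhibition across replicates above the hit cutoff set in the primary screen, cut at about 8.5% in these data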;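 also: 0% = DMSO wells and 100% = marimastat wells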
* hit, by the source's call; / = no result given. Compounds with a hit are over-represented: about 2.4% of the library has one in this group of screens.

SMILES	CendR NRP1 mod	A3A deaminase	ADAM17 inh	APOBEC3G inh	ADAM10 inh	ADAM10 counter	ADAM17 confirm
C[C@@]12C(=O)N(c3cccc(Cl)c3)C(=O)N1[C@H](c1ccc(Cl)cc1)[C@@H]1C(=O)N(C3CCCCC3)C(=O)[C@@H]12	-35	-2	10*	-4	14	38*	22*
CCOc1ccc(S(=O)(=O)c2ccc(C)cc2)c2c1no[n+]2[O-]	-6	/	11*	/	7	2	5
C=CCN1[C@@H](C)[C@H](c2ccccc2)Oc2cccc(N3CCCC3)c2S1(=O)=O	/	/	-3	/	-9	/	/
COc1cc(OC)cc(C(=O)NC2CCN(CC(=O)Nc3cccc4ccccc34)CC2)c1	2	-1	12*	-5	12	-5	2
CC(C)N(c1ccccc1)c1ccc(NC(=O)COC(=O)CCN2C(=O)c3cccc([N+](=O)[O-])c3C2=O)cc1	-4	-2	8.7*	-6	11	25*	15*
COC(=O)c1cc2c(-c3ccccc3)cc3ccccn3c-2c1C(=O)OC	-4	-4	-16	-7	-54	/	/
COC(=O)C1=C(C)N(CCCC(=O)O)C(=O)NC1c1ccccc1OS(=O)(=O)c1ccccc1[N+](=O)[O-] (centres undefined)	3	-2	-2	-7	-6	/	/
CC(NC(=O)C(NC(=O)OCc1ccccc1)C(C)O)C(=O)OCc1ccccc1 (centres undefined)	/	/	0	/	-1	/	/
c1ccc(Cc2nn3c(C4COc5ccccc5O4)nnc3s2)cc1 (centres undefined)	0	4	-1	16	3	/	/
Cc1cc(C(=O)CSc2nnc(N)s2)c(C)n1CCc1ccc(Cl)cc1	-9	-2	-1	-6	-6	/	/
COc1nnc(-c2ccc(C(=O)N3C[C@@H]4C[C@H](C3)c3cccc(=O)n3C4)cc2)c2ccccc12	19*	/	9.6*	/	4	1	7
C=CCOC(=O)N[C@@H](c1cccc(OC)c1)[C@@H](C)/C=C/CC(=O)O	/	/	-3	/	-5	/	/
Clc1ccc(-n2c(SC/C=C/c3ccccc3)nnc2-c2cccnc2)cc1	2	-2	14*	-8	19	1	6
O=C(CSc1nnc(-c2ccccc2)n1-c1ccc(Cl)cc1)Nc1ccccc1-c1ccccc1	/	/	11*	/	19	21*	14*
O=S(=O)(Nc1ccc(O)c(Sc2nc3ccccc3s2)c1)c1ccc(F)cc1	-7	3	10*	0	19	34*	23*
CN(Cc1ccco1)C(=O)CN1C(=O)C2(OCCCO2)c2ccccc21	/	/	1	/	-8	/	/
Nc1cccc2cccc([N+](=O)[O-])c12	1	/	7	/	-14	/	/
C[C@@H]1CN([C@H](C)CO)S(=O)(=O)c2ccc(Br)cc2O[C@@H]1CN(C)C(=O)Nc1ccc(C(F)(F)F)cc1	6	/	0	/	5	/	/
Nn1c(SCC(=O)N2c3ccccc3Sc3ccc(Cl)cc32)nnc1-c1n[nH]c2c1CCC2	/	/	7	/	5	/	/
CCOC(=O)N1CCC(NC(=O)CS(=O)(=O)Cc2nc(-c3cccc(Cl)c3)oc2C)CC1	11	-6	9.6*	-6	-3	2	3
O=C(O)c1ccc(CSc2nnc(SCc3ccccc3)s2)cc1	11	-16	-5	-8	-8	/	/
COc1ccc(-n2c(SCC(=O)Nc3ccc(Oc4ccccc4)cc3)nnc2-c2ccc(C)cc2)cc1	/	/	-4	/	-2	/	/
CCc1ccc(-c2ccc3nnc(SC)n3n2)cc1	15	-6	-18	-8	-39	/	/
CC(=O)C1=C(C)N(Cc2ccc(F)cc2)C(=S)NC1c1ccc(Br)cc1 (centres undefined)	/	/	7	/	10	/	/
CCCCOCC1CN(CCCC)S(=O)(=O)c2c(cccc2Sc2ccc(OC)c(OC)c2)O1 (centres undefined)	/	/	4	/	2	/	/
SMILES	CendR NRP1 mod	A3A deaminase	ADAM17 inh	APOBEC3G inh	ADAM10 inh	ADAM10 counter	ADAM17 confirm
CCOC(=O)c1c(NC(=O)C2C3C=CC(CC3)C2C(=O)O)sc(C)c1C (centres undefined)	10	-3	9.1*	-2	2	-12	0
COc1ccc(N2CCN(C(=O)CN(c3cccc(Br)c3)S(C)(=O)=O)CC2)cc1	-26	-4	14*	-1	8	4	-1
CC(C)CN1CCC(CN2C(=S)NC[C@@H]2Cc2ccccc2)CC1	/	/	-2	/	-3	/	/
Cc1c(C(=O)OC(C)C(=O)N(C)Cc2ccccc2)oc2ccccc12 (centres undefined)	-1	-2	6	-4	15	/	/
COC(=O)c1cc2c(c3c4cc(F)ccc4n(S(=O)(=O)c4ccccc4)c13)C(=O)N(C)C2	/	/	-2	/	-15	/	/
Cc1ccc(OCc2nnc(SCC(=O)O)n2N)cc1	10	4	-5	1	-8	/	/
CNS(=O)(=O)c1cccc(C(=O)OCC(=O)NC2CCCC2)c1	6	0	8.9*	-7	11	7	4
COc1ccc(Cn2cc(CN3[C@@H](c4ccccc4)COc4cc(Br)ccc4S3(=O)=O)nn2)cc1	/	/	3	/	5	/	/
COc1ccc([C@H]2CC(=O)C=C(/C=C/c3ccccc3)C2)cc1OC	8	-2	13*	-8	13	-2	6
COc1cc(C(C(=O)NC2CCCCC2)N(C(=O)Cc2c[nH]c3ccccc23)c2ccccc2C)cc(OC)c1OC (centres undefined)	-2	-4	9.5*	-10	20	28*	16*
COc1ccc(O)c(-c2c(-c3ccc(Cl)cc3)n[nH]c2C)c1	-1	6	0	4	4	/	/
COc1ccc(C(C)C)cc1S(=O)(=O)Nc1ccccn1	-8	0	10*	-7	10	-15	-6
CCOc1ccc(CCNC(=O)c2ccccn2)cc1OCC	/	/	-3	/	-2	/	/
O=C(CSc1nnc2c(n1)[nH]c1ccc(F)cc12)N1CCOCC1	0	1	-6	0	-11	/	/
Cc1ccc(Cl)c(NC(=O)COC(=O)CNS(=O)(=O)/C=C/c2ccccc2)c1Cl	-14	0	9.1*	-7	7	-4	2
CN(CCc1ccccc1)C(=O)c1ccc(NC(=O)Cc2ccc(NC(=O)C3CCN(C(=O)C4CCCC4)CC3)cc2)cc1	0	/	11*	/	5	9	9.8*
Nc1nc(N)c(Br)c(Nc2ccc(Cl)c(Cl)c2)n1	5	/	10*	/	10	7	6
Cc1ccc(NC(=O)C2CCN(c3nnc(-n4cccc4)s3)CC2)c(C)c1	/	/	1	/	4	/	/
